CCT chaperon mod – cytosolic chaperonin activity modulation; purified chaperonin ATPase assay, HTRF ADP detection, 30 min; activity change, % (concentration not given with the values), hits read low; 360,000 tested, 0.3% active; AID 651819; in the data active = activity change below about -30%; also: % is scaled to controls: 0 for no effect and ±100 for the full control effect
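Nucleotide hydrolysis assay: TRiC at 20–40 nM final (set by batch activity) with 10 uM ATP, 30 min at 37 °C, in presence of 76 uM compound. Detection by competitive ADP HTRF, 30 min ambient.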
GLP1R inv ag – acts as inverse agonist at human GLP-1 receptor | Potency, µM (titrated, usually from 38.3 µM), inactives show at the highest dose activity change, negative = inhibition, usual class: inhibitors | P43220 | HEK293 GLP-1R CRE-luciferase, luminescence, 24 h; GLP-1R form is constitutively active | 410,000 tested, 1.6% active; also: potency is read from the fitted curve at half-maximal effect; % is scaled to controls: 0 for no effect and ±100 for the full control effect; nearly all actives have a fitted effect of over 55% in size
Target sequence (P43220 whole entry, looked up): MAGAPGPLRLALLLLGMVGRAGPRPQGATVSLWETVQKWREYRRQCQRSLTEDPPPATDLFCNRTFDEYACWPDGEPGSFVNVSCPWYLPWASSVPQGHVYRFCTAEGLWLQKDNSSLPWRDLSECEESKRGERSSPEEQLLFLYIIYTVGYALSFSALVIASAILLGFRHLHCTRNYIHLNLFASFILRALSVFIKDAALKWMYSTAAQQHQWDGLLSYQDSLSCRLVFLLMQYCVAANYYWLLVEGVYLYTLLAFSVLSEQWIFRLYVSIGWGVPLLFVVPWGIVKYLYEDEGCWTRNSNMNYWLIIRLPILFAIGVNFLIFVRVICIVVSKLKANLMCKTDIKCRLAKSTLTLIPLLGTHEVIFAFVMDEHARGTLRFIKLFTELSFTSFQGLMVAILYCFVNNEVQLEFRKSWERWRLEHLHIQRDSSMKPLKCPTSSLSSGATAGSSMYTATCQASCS
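Stable HEK293 clone (constitutively active GLP-1R + cAMP-response luciferase); 200 cells/uL plated, 12 h pre-culture, compound 24 hr, 37 deg C/5% CO2; detection reagent 12 min RT; luminescence.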
GLP1R cytotox – cytotoxic in the GLP-1 receptor inverse agonist counter-screen | HEK293 cAMP-luciferase reporter cells, luminescence, 24 h | Potency, µM (titrated, usually from 38.3 µM), inactives show at the highest dose activity change, negative = inhibition, usual class: inhibitors | 410,000 tested, 0.13% active;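 also: loss of luciferase light is scored as toxicity; potency is read from the fitted curve at half-maximal effect; % is scaled to controls: 0 for no effect and ±100 for the full control effect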
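1536-well qHTS counterscreen of the MLSMR; 200 cells/uL, 12 h pre-incubation, 23 nL cpd, 24 h at 37 deg C 5% CO2, luciferase detection reagent, 12 min RT, luminescence. Inhibition = undesired.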
GLP1R ag – agonists of human GLP-1 receptor | Potency, µM (series often up to 45.6 µM), without a hit: top-dose activation, usual class: activators | HEK293 GLP-1R CRE-luciferase, luminescence, 4-6 h; cells express a hypersensitive GLP-1R form | P43220 | 380,000 tested, 0.007% active | AID 624172; also: potency is read from the fitted curve at half-maximal effect; % of control where 0% means no effect
MmCpn inh – blocks the Methanococcus maripaludis chaperonin Mm-Cpn | 330,000 tested, 0.031% active | purified Mm-Cpn ATPase, ADP Transcreener TR-FRET | Potency, µM (top dose mostly 76.9 µM), without a hit: top-dose activity, negative = inhibition, usual class: inhibitors; also: potency is read from the fitted curve at half-maximal effect; % is scaled to controls: 0 for no effect and ±100 for the full control effect; nearly all actives have a fitted effect of over 80% in size
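ATPase read-out: TR-FRET ADP immunoassay (anti-ADP Eu cryptate vs ADP-d2), ex 320 nm, em 590/665 nm; signal drops as ADP forms. Enzyme 25 nM, ATP 10 uM, 30 min at 37°C after 10 min compound preincubation.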
uPA surface inh – inhibitors of cell surface uPA generation | cell surface uPA generation assay, qHTS | Potency, µM (highest dose often 38.3 µM), inactives show top-dose activity change, negative = inhibition, actives largely listed as inhibitors | 330,000 tested, 0.31% active; active = well fitted inhibition curve with a large enough effect; inconclusive = small, poorly fitted or top-dose-only effect; inactive = no such curve, though single readings can be large or run the other way; tested in mouse RAW 264.7 cells; also: potency is read from the fitted curve at half-maximal effect; % is scaled to controls: 0 for no effect and ±100 for the full control effect; nearly all actives have a fitted effect of over 55% in size
Starred values were filed as active, the others as inactive. A selection: hits, their analogues and other compounds. The true share with any hit is near 2.2%. Unless noted, calls follow the shape of the dose curve; as a rule, active = well fitted curve in the direction sought with a large enough effect; inconclusive = small, poorly fitted or top-dose-only effect, or another doubt; inactive = no such curve, though single readings can be large; an effect the other way counts as inactive or inconclusive.

What do the screens show for `Cc1ccccc1NC(=O)Cn1c(=O)n(CCC(=O)N2CCc3ccccc3C2)c(=O)c2ccccc21`?
GLP1R inv ag: 6.4%; GLP1R cytotox: 5.2%; GLP1R ag: 1.8%

What do the screens show for `CCC(C)c1ccc(OCc2ccc(C(=O)O)o2)cc1` (stereo not drawn)?
CCT chaperon mod: 0.7; GLP1R inv ag: 2µM*; GLP1R cytotox: -1.7%; GLP1R ag: -7.8%; MmCpn inh: -2.9%; uPA surface inh: 2.6%

How did COc1ccc(-c2csc(NC(=O)CS(=O)(=O)c3ccccc3)n2)cc1OC do in these assays?
CCT chaperon mod: -30.6*; GLP1R inv ag: 7.5%; GLP1R cytotox: -6.4%; GLP1R ag: -0.4%

What do the screens show for `CC1Sc2ccc(C(=O)NCc3ccccn3)cc2NC1=O` (stereo not drawn)?
CCT chaperon mod: -3.8; GLP1R inv ag: inconclusive; GLP1R cytotox: -18.0%; GLP1R ag: 3.4%; MmCpn inh: -0.4%; uPA surface inh: 3.16µM*

How did Cc1cnc(NC(=O)CSc2ccc(Cl)cc2)s1 do in these assays?
CCT chaperon mod: -1.5; GLP1R inv ag: inconclusive; GLP1R cytotox: -15.6%; GLP1R ag: -1.7%; MmCpn inh: 1.3%; uPA surface inh: 5.3%

Results for CCN(c1cccc(C)c1)S(=O)(=O)c1ccc(-c2cc(C)no2)s1 ?
CCT chaperon mod: -0.8; GLP1R inv ag: inconclusive; GLP1R cytotox: 18.9%; GLP1R ag: 9.1%; MmCpn inh: 1.1%; uPA surface inh: inconclusive

Results for COc1ccc(-c2cc(OC(=O)c3ccccc3Cl)c3c(C)oc(C)c3c(=O)c2)cc1OC ?
GLP1R inv ag: 0.4%; GLP1R cytotox: 0.0%

Results for Cc1ccc(NC2=C/C(=N\S(=O)(=O)c3cccs3)c3ccccc3C2=O)c(C)c1 ?
CCT chaperon mod: -4.1; GLP1R inv ag: inconclusive; GLP1R cytotox: inconclusive; GLP1R ag: -8.6%; MmCpn inh: -4.2%; uPA surface inh: -13.5%

Results for COCCNC(=O)c1cc(-c2ccccc2OC)on1 ?
CCT chaperon mod: -1.7; GLP1R inv ag: inconclusive; GLP1R cytotox: -17.7%; GLP1R ag: 21.0%; MmCpn inh: 0.6%; uPA surface inh: 7.08µM*

Results for COc1ccc(NC(=O)CN2CCCN(S(=O)(=O)c3ccc(Br)cc3)CC2)c(OC)c1 ?
GLP1R inv ag: inconclusive; GLP1R cytotox: -5.9%

What do the screens show for `Cc1ccc(S(=O)(=O)N2C[C@H]3N(C(=O)OC(C)C)N(C(=O)OC(C)C)C[C@H](OC(=O)NCC4CCCCC4)[C@@]3(O)C2)cc1`?
CCT chaperon mod: 1.6; GLP1R inv ag: 4.47µM*; GLP1R cytotox: inconclusive; GLP1R ag: -3.5%

Results for CCOC(=O)c1cc(-c2ccccc2)n(CCCC(=O)Nc2cc(C)ccc2OC)c1C ?
GLP1R inv ag: inconclusive; GLP1R cytotox: -19.4%

Results for CCOc1ccc(NC(=O)C2CCN(C(=O)N3CC(C)Oc4ccc(Cl)cc43)CC2)cc1 (stereo not drawn) ?
GLP1R inv ag: 2.8%; GLP1R cytotox: 4.7%

What do the screens show for `Cc1csc(NC(=O)c2c(-c3c(Cl)cccc3Cl)noc2C)n1`?
CCT chaperon mod: 1.0; GLP1R inv ag: 11.2µM*; GLP1R cytotox: 5.7%; GLP1R ag: 0.6%; MmCpn inh: -6.4%; uPA surface inh: 9.3%

How did Cc1noc(/C=C/c2ccccc2F)c1S(=O)(=O)N1CCC(C(=O)N(C)Cc2ccco2)CC1 do in these assays?
GLP1R inv ag: inconclusive; GLP1R cytotox: -4.9%

What do the screens show for `O=C(Cc1ccc(S(=O)(=O)N2CCOCC2)s1)N1CCN(c2cccc(C(F)(F)F)c2)CC1`?
CCT chaperon mod: 0.5; GLP1R inv ag: inconclusive; GLP1R cytotox: 0.2%; GLP1R ag: -6.3%; MmCpn inh: -4.1%; uPA surface inh: -7.0%

Bioassay records from PubChem.
